Screening results from PubChem.
Only some compounds are listed: those with a hit (about 8% of all), similar ones and a draw of the others.
HT1080 IDH1KD tx – qHTS for induction of synthetic lethality in tumor cells producing 2HG: qHTS for the HT-1080-IDH1KD cell line; Potency, µM (doses to about 46.1 µM), for the others: at the top dose activity, negative = toxicity, most hits filed as cytotoxic; HT-1080 IDH1 knockdown viability, ATP luminescence, 48 h; 360,000 compounds, 2% hits;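 also: 0% = DMSO wells and -100% = cell-free medium wells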
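After a 2 h attachment period, IDH1KD HT-1080 cells took pin-transferred compound for 48 h at 37 °C; ATP-based luminescence after 10 min room-temperature reagent incubation reported viability.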
MCF10A rerep – A quantitative high throughput screen for small molecules that induce DNA re-replication in MCF 10a normal breast cells; MCF 10A DNA re-replication, Hoechst nuclear intensity, 48 h; Potency, µM (doses to about 46.1 µM), inactives show at the highest dose activity, positive = re-replication, actives largely listed as activators; 350,000 compounds, 2.9% hits; also: % of control where 0% means no effect; nearly all actives have a fitted effect of over 50% in size
KB-V1 cytotox – qHTS assay for MDR1-selective chemotherapeutics: Primary screen using the drug-selected MDR subline cells KB-V1; KB-V1 MDR cells viability, CellTiter-Glo, 72 h; AID 1347076, 2019; Potency, µM (doses to about 46.1 µM), usual class: cytotoxic; 400,000 compounds, 3.4% hits; also: % is scaled to controls: 0 for no effect and ±100 for the full control effect; nearly all actives have a fitted effect of over 60% in size
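Cytotoxicity toward P-gp-expressing KB-V1 cells was determined as loss of CellTiter-Glo luminescence after 72 h at 37 degrees C. Compounds were tested in quantitative HTS format across a concentration range, with curves fitted to normalized data.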
KB-3-1 tox – qHTS assay for MDR1-selective chemotherapeutics: Primary screen using the parental adenocarcinoma cell KB-3-1. KB-3-1 viability, CellTiter-Glo ATP luminescence, 72 h. Potency, µM (highest dose often 46.1 µM), hits mostly cytotoxic. 400,000 compounds, 1.4% hits. AID 1347075, 2019; also: % is scaled to controls: 0 for no effect and ±100 for the full control effect; nearly all actives have a fitted effect of over 60% in size
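KB-3-1 parental drug-naive adenocarcinoma cells in DMEM/10% FBS, incubated 72 h at 37 C with pin-transferred compounds across a concentration series. Viability by CellTiter-Glo luminescence; concentration-response curves fitted after normalization.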
SW480 rereplic – A quantitative high throughput screen for small molecules that induce DNA re-replication in SW480 colon adenocarcinoma cells; SW480 DNA re-replication, Hoechst DNA content imaging, 48 h; Potency, µM (series often up to 46.1 µM), inactives show at the top dose re-replication activation, actives largely listed as activators; 340,000 compounds, 1.8% hits; also: % of control where 0% means no effect; nearly all actives have a fitted effect of over 55% in size
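First, 250 cells per well were seeded. Next, compound or vehicle (23 nL) was pinned in, plates sat 48 hr at 37 C. Finally Hoechst was added for 40 min before fluorescence scanning.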
HT1080NT lethal – qHTS for induction of synthetic lethality in tumor cells producing 2HG: qHTS for the HT-1080-NT fibrosarcoma cell line | HT-1080-NT fibrosarcoma viability, CellTiter-Glo ATP luminescence, 48 h | Potency, µM (top dose mostly 46.1 µM), without a hit: at the top dose activity, negative = less viability, most hits filed as cytotoxic | 360,000 compounds, 1.6% hits | AID 686970, 2013;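 also: NT is the 2HG producing partner of a matched IDH1 knockdown line; 0% = DMSO-treated cells and -100% = media-only wells without cells; nearly all actives have a fitted effect of over 55% in size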
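Fibrosarcoma NT cells, 750 per well in 5% FBS RPMI, were exposed to compound for 48 hours. Viability: CellTiter-Glo luminescence.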
* hit, by the source's call; i = inactive; ? = inconclusive; / = no result shown; ! = not confirmed by another sample; [ ] = remark or other dose. Calls follow the shape of the dose curve; as a rule, active = well fitted curve in the direction sought with a large enough effect; inconclusive = small, poorly fitted or top-dose-only effect, or another doubt; inactive = no such curve, though single readings can be large; an effect the other way counts as inactive or inconclusive. Potency is read from the fitted curve at half-maximal effect.

SMILES	HT1080 IDH1KD tx	MCF10A rerep	KB-V1 cytotox	KB-3-1 tox	SW480 rereplic	HT1080NT lethal
CCS(=O)(=O)N1CC(=O)N(c2cccc(C)c2C)C(C)(C(=O)NC2CCCCCC2)C1 (configuration not stated)	/	/	i	i	/	/
C=CCNC(=S)N/N=C(\C)c1cccc(OC)c1	10.8%	-1.5%	23.1µM*	i	3.7%	-4.0%
CCc1ccccc1NC(=O)CN1CCN(CC(=O)Nc2ccc(-c3ccccc3)cc2)CC1	4.6%	?	?	i	8.0%	16.2%
CCc1c(C)nc2ncnn2c1NCCc1ccc(OC)cc1	3.55µM*	2.51µM*	?	5.62µM*	5.62µM*	6.31µM*
O=C(NCCc1ccc(Cl)cc1)c1cnc2sc(N3CCCCC3)nn2c1=O	/	/	i	i	/	/
COc1cc(C)ccc1S(=O)(=O)N1CCN(C23CC4CC(CC(C4)C2)C3)CC1	6.5%	?	13µM*	i	1.9%	4.7%
c1ccc(-c2noc(-c3ccc4c(c3)OCO4)n2)nc1	2.51µM*	?	4.11µM*	4.61µM*	?	1.78µM*
CCCOC(=O)c1c(NC(=O)C2c3ccccc3Oc3ccccc32)sc2c1CCCC2	/	/	i	i	/	/
CSCCC(NS(=O)(=O)c1ccc2c(c1)oc(=O)n2C)C(=O)NCCc1ccc(C)cc1 (configuration not stated)	/	/	i	i	/	/
O=C1N/C(=N/c2ccccn2)SC1Cc1ccccc1 (configuration not stated)	10µM*	21.9%	?	i	?	?
COc1ccc(CNCCCSc2nnnn2-c2ccccc2)cc1	/	/	i	i	/	/
c1ccc(-c2cn(-c3ccccc3)c3[n+]2CCCS3)cc1	?	24.5%	i	?	-5.0%	?
CCc1ccc(-c2cc(C)no2)cc1S(=O)(=O)Nc1ccc(Cl)cc1	/	/	16.4µM*	?	/	/
C[N+]1(CC(=O)c2ccc(Oc3ccccc3)cc2)CCOCC1	/	/	i	i	/	/
COc1cc2c(cc1C1C(C#N)=C(N)OC3=C1C(=O)CC(C)(C)C3)OCO2 (configuration not stated)	0.8%	7.4%	i	i	4.2%	0.4%
CCN(CC)S(=O)(=O)c1cccc(C(=O)NCc2ccccc2)c1	1.7%	2.7%	i	i	3.0%	-1.7%
COc1ccccc1NC(=O)CSc1nnc(COc2ccccc2OC)n1C	8.0%	1.9%	?	i	3.3%	11.3%
O=C(c1ccccc1)N1N=C(c2ccccc2O)CC1c1ccccc1 (configuration not stated)	-16.4%	-28.3%	i	i	0.9%	-7.6%
CCc1c(-c2ccc(OC)cc2)ncn1Cc1cccc(-c2ccccc2)c1	?	/	16.4µM*	?	/	?
COc1cccc(NC(=O)N2CCc3nc(Nc4cc(Cl)cc(Cl)c4)ncc3C2)c1	-13.0%	/	i	?	/	?
Cc1cc(C)cc(NC2=NC3(CCCCC3)N=C(N)N2)c1	4.61µM*	20.6µM*	i	?	?	?
O=C(N/N=C/c1cn(-c2cccs2)nc1-c1ccccc1)c1ccccc1Br	-29.5%	-0.1%	i	i	-0.4%	-15.1%
Cc1cccc(N(CC(=O)NCCSCc2ccc(Cl)cc2)S(C)(=O)=O)c1C	/	/	i	i	/	/
Cc1c(NC(=O)COC(=O)c2cc(-c3ccc(-c4ccccc4)cc3)nc3ccccc23)c(=O)n(-c2ccccc2)n1C	?	20.6µM*	4.61µM*	9.2µM*	/	?
CC(=O)OC1CCC2(C)C(CCC3C4CC=C(C(C)=O)C4(C)OC(=O)CC32)C1 (configuration not stated)	10.3µM*	/	?	23.1µM*	/	?
SMILES	HT1080 IDH1KD tx	MCF10A rerep	KB-V1 cytotox	KB-3-1 tox	SW480 rereplic	HT1080NT lethal
CNC(=S)N/N=C/c1cn(Cc2ccc(F)cc2)c2ccccc12	-28.2%	?	14.6µM*	?	-0.1%	-27.2%
N#CC(CO)(Cc1ccc(OC(F)F)cc1)c1nc2ccccc2[nH]1 (configuration not stated)	-1.1%	-2.1%	i	i	?	4.6%
CCOc1ccc(N=Cc2c(C)[nH]n(-c3nc4ccccc4[nH]3)c2=O)cc1	3.66µM*	-5.2%	?	?	1.3%	5.17µM*
COc1ccc2[nH]c(=O)c(CN(Cc3cccs3)Cc3nnnn3C(C)(C)C)cc2c1	?	10.6%	?	i	-1.3%	-13.2%
CCOC(=O)/C(=N\Nc1ccccc1Cl)N1CCN(C)CC1	-19.1%	11.1%	?	i	3.3%	-15.6%
Cc1cc2cc(CN(Cc3ccco3)S(=O)(=O)c3c(C)ccc4nsnc34)c(=O)[nH]c2cc1C	?	?	1.64µM*	3.26µM*	?	?
COc1cc(CNC(=O)Nc2nc(C(N)Cc3ccc(Cl)cc3)cs2)cc(OC)c1OC (configuration not stated)	?	/	i	?	/	6.51µM*
O=C(NN=C1CCCC1)c1n[nH]c2c1CCC2	3.66µM*	?	?	?	?	2.59µM*
Cc1cccc(Nc2ncnc3c2cnn3Cc2ccccc2)c1	-8.6%	1.6%	i	i	-1.7%	-0.6%
COc1cccc(-n2nc(C#N)c(Cl)cc2=O)c1	14.6µM*	4.47µM*	i	?	?	9.2µM*
O=C(NCCN1CCOCC1)c1ccc(Cl)c(Cl)c1	28.0%	-0.2%	i	i	0.7%	16.6%
COc1ccccc1C=Cc1ccnc2ccccc12	-0.5%	?	?	?	1.6%	0.6%
Cc1ccc(NC(=O)c2cc(S(=O)(=O)NCCc3ccccc3)ccc2F)cc1Cl	16.4µM*	16.7%	i	i	8.8%	16.4µM*
COc1ccc(NC(=O)CCN2CCN(CCO)CC2)c(OC)c1	/	/	i	i	/	/
CSc1ccc(/C=C/C(=O)N2CCN(c3ccccn3)CC2)cc1	20.6%	-6.9%	i	i	-2.3%	20.5%
O=C(NCC1CCN(S(=O)(=O)c2ccccc2)CC1)Nc1ccc(F)cc1F	-1.3%	11.5%	?	i	-5.7%	-6.7%
